Screening data deposited in PubChem BioAssay by National Center for Advancing Translational Sciences (NCATS).
GLP-1R agonist: qHTS of GLP-1 Receptor Agonists; Glucagon-like peptide 1 receptor (Homo sapiens), P43220; 380,000 tested, 0.007% active; AID 624172, 2012; HEK293 GLP-1R CRE-luciferase, luminescence, 4-6 h; cells express a hypersensitive GLP-1R form; Potency, µM (series often up to 45.6 µM), without a hit: top-dose activation, actives largely listed as activators; note: potency is the fitted concentration of half-maximal effect; % of control where 0% means no effect
Target sequence (P43220 whole entry, looked up): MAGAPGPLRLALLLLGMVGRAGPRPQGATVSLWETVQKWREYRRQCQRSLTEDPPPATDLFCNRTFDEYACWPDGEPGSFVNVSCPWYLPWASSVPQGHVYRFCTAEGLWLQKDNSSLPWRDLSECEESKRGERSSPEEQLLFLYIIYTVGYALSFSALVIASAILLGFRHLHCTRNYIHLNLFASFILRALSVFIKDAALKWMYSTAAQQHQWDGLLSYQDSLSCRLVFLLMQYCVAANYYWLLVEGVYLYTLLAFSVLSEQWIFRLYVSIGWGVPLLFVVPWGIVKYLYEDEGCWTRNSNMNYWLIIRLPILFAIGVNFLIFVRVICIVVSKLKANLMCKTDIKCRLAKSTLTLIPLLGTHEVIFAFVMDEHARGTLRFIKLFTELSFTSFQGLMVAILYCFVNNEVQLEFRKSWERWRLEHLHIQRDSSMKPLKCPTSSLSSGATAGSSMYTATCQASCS
PTHR1 ag: qHTS for PTHR1 Agonists: Primary Screen. 410,000 tested, 0.075% active. Potency, µM (doses to about 115 µM), for inactives: at the top dose activation, hits mostly activators. Parathyroid hormone/parathyroid hormone-related peptide receptor (Homo sapiens), Q03431. AID 743266, 2014. HEK293 GP2 PTHR1 cells, GloSensor cAMP luminescence, 1 h; note: potency is the fitted concentration of half-maximal effect; nearly all actives have a fitted effect of over 55% in size
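HEK-293-derived GP2 cells expressing PTHR1 and a GloSensor cAMP reporter, 3,000/well, plated overnight, given luciferin plus IBMX (each 0.5 mM as added) for 1 h at 37 °C, then compound for 1 h at 37 °C. Luminescence was read after 15 min at room temperature.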
Pin1 inh: qHTS Assay to Find Inhibitors of Pin1 | AID 504891, 2011 | Peptidyl-prolyl cis-trans isomerase NIMA-interacting 1 (Homo sapiens), Q13526 | 390,000 tested, 0.009% active | Pin1 FP peptide displacement, HiFluor488, 10 min | Potency, µM (titrated, usually from 115 µM), for inactives: top-dose activity, negative = inhibition, most hits filed as inhibitors; active = well fitted inhibition curve with a large enough effect in the polarisation, with a control signal flat, not every such curve was filed as active; inconclusive = small, poorly fitted or top-dose-only effect, or effect the other way, or a change in a side signal; inactive = no such curve, though single readings can be large or run the other way; the % refers to the polarisation; note: potency is the fitted concentration of half-maximal effect; % is set by controls: 0 for no effect and ±100 for the full control effect
Target sequence (Q13526 whole entry, looked up): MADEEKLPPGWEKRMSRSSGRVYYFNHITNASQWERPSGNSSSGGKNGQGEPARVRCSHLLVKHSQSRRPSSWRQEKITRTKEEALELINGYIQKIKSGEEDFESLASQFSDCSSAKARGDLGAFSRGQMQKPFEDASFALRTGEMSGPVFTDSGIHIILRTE
GLP1R cytotox: qHTS of GLP-1 Receptor Inverse Agonists: Cytotox Screen | HEK293 cAMP-luciferase reporter cells, luminescence, 24 h | Potency, µM (highest dose often 38.3 µM), for the others: at the highest dose activity change, negative = inhibition, hits mostly inhibitors | 410,000 tested, 0.13% active | AID 624418, 2012;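 note: loss of luciferase light is scored as toxicity; potency is the fitted concentration of half-maximal effect; % is set by controls: 0 for no effect and ±100 for the full control effect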
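Step one: seed cells (200 cells/uL, DMEM with 10% Nu serum, 1% pen-strep). Step two: 12-hour incubation at 37 deg C. Step three: pin 23 nL compound, incubate 24 hr. Step four: add luciferase reagent, read luminescence 12 min later.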
GLP-1R inv ag: qHTS of GLP-1 Receptor Inverse Agonists (Inhibition Mode). HEK293 GLP-1R CRE-luciferase, luminescence, 24 h; GLP-1R form is constitutively active. Potency, µM (doses to about 38.3 µM), without a hit: top-dose activity change, negative = inhibition, actives largely listed as inhibitors. 410,000 tested, 1.6% active. AID 624417, 2012; note: potency is the fitted concentration of half-maximal effect; % is set by controls: 0 for no effect and ±100 for the full control effect; nearly all actives have a fitted effect of over 55% in size
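qHTS in 1536-well format: reporter HEK293 cells expressing constitutive GLP-1R activity in DMEM + 10% Nu serum, 24 hr with compounds at 37 deg C, luminescence read after 12 min with detection reagent.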
miR-21 act: qHTS Assay for Modulators of miRNAs and/orActivators of miR-21 | HeLa miR-21 FLuc reporter, luciferase, 48 h | Potency, µM (top dose mostly 38.3 µM), for inactives: top-dose activity change, positive = activation, usual class: activators | 340,000 tested, under 10 active;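 note: % of control where 0% means no effect; miR-21 action dims this reporter so a rising signal means less miR-21 action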
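Compounds were titrated across several concentrations (up to approximately 40 uM) and incubated 48 hours with HeLa miR-21-FLuc reporter cells (miR-21 target sequence downstream of FLuc, endogenous miR-21). Readout was firefly luciferase luminescence after lytic detection reagent.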
* marks the source's active call; other numbers are inactive results; [ ] = another dose, or the depositor's remark. In the library only some 1.7% were active in any assay of this set; here they are far more common. Unless noted, calls come from the whole dose curve; as a rule, active = well fitted curve in the direction sought with a large enough effect; inconclusive = small, poorly fitted or top-dose-only effect, or another doubt; inactive = no such curve, though single readings can be large; an effect the other way counts as inactive or inconclusive.

Screening Cc1c(N=Cc2cccs2)c(=O)n(-c2ccccc2)n1C returned GLP-1R agonist 8%, PTHR1 ag -39%[57.5 µM], Pin1 inh -4%, GLP1R cytotox 5%, GLP-1R inv ag 0% and miR-21 act 1%.
`CCCCCC1CC1C(=O)N/N=C/c1ccc(N(C)C)cc1` (stereo not given) gave GLP-1R agonist 12%, PTHR1 ag -11%, Pin1 inh 5%, GLP1R cytotox -7%, GLP-1R inv ag 7.9µM* and miR-21 act -7%.
For FC(F)C(F)(F)Oc1cccc(Nc2nccn3c(-c4ccc5ccccc5c4)cnc23)c1 the results were GLP-1R agonist -1%, PTHR1 ag -73%, GLP1R cytotox -5% and GLP-1R inv ag 11µM*.
O=C1c2ccccc2/C(=C\c2ccc3[nH]ccc3c2)N1c1ccccc1 was read as GLP-1R agonist -2%, PTHR1 ag -12%, Pin1 inh 50%, GLP1R cytotox -4% and GLP-1R inv ag 1%.
For COc1ccc(-c2onc(C)c2C)cc1S(=O)(=O)Nc1cc(Cl)ccc1C the results were PTHR1 ag -15%, Pin1 inh -6%, GLP1R cytotox -17%, GLP-1R inv ag inconclusive and miR-21 act 27%.
Screening Cc1ccc(C)c(S(=O)(=O)NCC(c2ccco2)N2CCc3ccccc3C2)c1 (stereo not given) returned GLP-1R agonist 10%, PTHR1 ag -10%, Pin1 inh 1%, GLP1R cytotox -14% and GLP-1R inv ag 11µM*.
For O=C(COC(=O)c1ccccc1NCCO)NCCc1ccccc1 the results were GLP-1R agonist 15%, PTHR1 ag inactive, Pin1 inh -4%, GLP1R cytotox -9% and GLP-1R inv ag 8%.
COc1ccc(C2c3c(n(CCCc4ccccc4)cnc3=N)Oc3ccc4ccccc4c32)cc1OC (stereo not given) was read as Pin1 inh 0%.
CCOC(=O)c1c(NC(=S)N2CCOCC2)sc2c1CCN(C(=O)OCC)C2 was read as GLP-1R agonist 10%, PTHR1 ag -26%, Pin1 inh 10%, GLP1R cytotox inconclusive, GLP-1R inv ag 10µM* and miR-21 act 25%.
`CC(=O)N(CC(O)CO)c1c(I)c(C(=O)NCCO)c(I)c(C(=O)NCC(O)CO)c1I` (stereo not given) gave GLP-1R agonist 8%.
c1ccc2c(c1)ncn2-c1ncnc2sc3c(c12)CCCC3 was read as GLP-1R agonist 5%, PTHR1 ag inactive, Pin1 inh -1%, GLP1R cytotox -29%, GLP-1R inv ag 4.5µM* and miR-21 act -11%.
For O=C(NNc1ccccc1)/C(=C\c1cccnc1)NC(=O)c1ccccc1 the results were GLP-1R agonist 8%, PTHR1 ag inactive, Pin1 inh 0%, GLP1R cytotox 0%, GLP-1R inv ag 3.5µM* and miR-21 act -3%.
For CCn1c2ccccc2c2cc(NC(=O)N3CCCCC3)ccc21 the results were GLP-1R agonist 17%, PTHR1 ag -25%, GLP1R cytotox -8% and GLP-1R inv ag 10µM*.
`CCn1c2ccccc2c2cc(NC(=O)Cc3ccc(S(=O)(=O)N4CCOCC4)s3)ccc21` gave GLP-1R agonist -9%, PTHR1 ag inactive, Pin1 inh 2%, GLP1R cytotox -22%, GLP-1R inv ag 10µM* and miR-21 act -2%.
Cc1ccc(C(=O)O/N=C(\N)c2ccccn2)cc1 was read as GLP-1R agonist -6%, PTHR1 ag -24%, Pin1 inh -4%, GLP1R cytotox inconclusive, GLP-1R inv ag 2.5µM* and miR-21 act 21%.
NC(=S)NN=C1CCC(C2CCCCC2)CC1 (stereo not given) was read as GLP-1R agonist 14%, PTHR1 ag -13%, Pin1 inh -1%, GLP1R cytotox inconclusive and GLP-1R inv ag 2.2µM*.
Screening N[C@@H](C(=O)N[C@@H]1C(=O)N2C(C(=O)O)=C(CSc3cn[nH]n3)CS[C@H]12)c1ccc(O)cc1 returned GLP-1R agonist 0%.
Cc1cc2c(s1)c1cnn(Cc3cccc(Cl)c3)c(=O)c1n2C was read as Pin1 inh 1%.
Cc1ccc(C(C)C)c(OCC(=O)NCC2(N(C)C)CCCCC2)c1 was read as GLP-1R agonist 0%, PTHR1 ag inactive, Pin1 inh -1%, GLP1R cytotox -7%, GLP-1R inv ag inconclusive and miR-21 act 7%.
For Cc1ccc(CN2C(=O)c3ccccc3Sc3ccc(C(=O)NCc4ccco4)cc32)cc1 the results were PTHR1 ag 1%, Pin1 inh 4%, GLP1R cytotox 4%, GLP-1R inv ag inconclusive and miR-21 act 0%.
Screening Cc1ccc(Nc2c(-c3ccc(C)s3)nc3cccc(C)n23)cc1 returned Pin1 inh -1%.
Screening Cc1c(C)c2c(c(C)c1OC(=O)CCC(=O)OCCO)CC[C@](C)(CCC[C@H](C)CCC[C@H](C)CCCC(C)C)O2 returned GLP-1R agonist 3%.
CC(C)N(C(C)C)S(=O)(=O)c1ccc(N2CCc3ccccc3C2)nc1 was read as GLP-1R agonist 18%, PTHR1 ag -29%, Pin1 inh 6%, GLP1R cytotox 0%, GLP-1R inv ag 7.9µM* and miR-21 act inconclusive.
`Cc1cccc2cc(C#N)c(NCCCNS(=O)(=O)c3ccc(Cl)cc3)nc12` gave GLP-1R agonist 14%, PTHR1 ag -43%, Pin1 inh 45%, GLP1R cytotox 33%, GLP-1R inv ag 10µM* and miR-21 act 26%.
